Experimental data: PubChem BioAssay (NCATS)
Inconclusive results are not listed. Unmarked numbers belong to inactive results. Calls of active or inactive are those of the source. Calls come from the whole dose curve; as a rule, active = well fitted inhibition curve with a large enough effect; inconclusive = small, poorly fitted or top-dose-only effect; inactive = flat fitted curve, though single readings scatter.

molecular target: Calcium and integrin-binding protein 1 (Homo sapiens) (UniProt Q99828); assay: Primary qHTS for Identification of Calcium Integrin Binding Protein 1 (CIB1) Competitor (AID 1508620); details: CIB1-GST / FITC-alphaIIb peptide fluorescence polarization; series mostly up to 114 µM; activity change, negative = inhibition: at the top concentration; note: top concentration of the series differs between compounds
Procedure, shortened: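 Fluorescence polarization competition: GST-tagged CIB1 (1 uM final) preincubated with compound 15 min at room temperature, then FITC-labelled alphaIIb peptide (100 nM final) added. After 15 min at room temperature, polarization read at Ex 480/Em 540.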
% is set by controls: 0 for no effect and ±100 for the full control effect.

Calcium and integrin-binding protein 1 (Homo sapiens), sequence (Q99828 whole entry, looked up): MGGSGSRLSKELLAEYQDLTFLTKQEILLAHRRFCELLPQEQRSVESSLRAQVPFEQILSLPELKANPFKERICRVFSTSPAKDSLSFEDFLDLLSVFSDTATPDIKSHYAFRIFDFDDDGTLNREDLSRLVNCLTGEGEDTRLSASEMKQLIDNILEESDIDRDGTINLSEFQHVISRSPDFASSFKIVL

Row | SMILES | activity change, negative = inhibition [%] | Potency
1 | COc1cccc(NC(=S)N2CCN(c3ccc4ccccc4n3)CC2)n1 | 4.67 | 
2 | C(=Nc1cccnc1)c1cccs1 | 1.85 | 
3 | Cc1cc(NS(=O)(=O)c2ccc(N(C)C(=O)Cc3ccc(Cl)c(Cl)c3)cc2)no1 | -10.6 | 
4 | Cc1cccc(CNc2ncnc3ccc(-c4ccc5c(c4)OCCO5)cc23)c1 | 1.47 | 
5 | Cc1ccnc(NC(=S)N2CCN(c3cccc(C(F)(F)F)n3)CC2)c1 | -8.56 | 
6 | Cn1cnc(CCNc2ncnc3ccc(-c4ccc5c(c4)OCO5)cc23)c1 | -1.33 | 
7 | CC(C)(C)OC(=O)Cc1nnc(-c2cc3ccccc3[nH]2)s1 | 2.06 | 
8 | Cc1ccc(-c2nnc(NC(=O)Nc3ccc4ccccc4c3)s2)cc1 | 4.64 | 
9 | Oc1ccc(CNc2ccccn2)c2cccnc12 | 5.13 | 
10 | CCOc1ccc(NC(=O)NCC2CCCN2c2ccc(OC)cc2)cc1 (centres undefined) |  | inactive
11 | Cc1ccc(CNc2ncnc3ccc(-c4ccc5c(c4)OCO5)cc23)s1 | 4.51 | 
12 | Cc1cc(CNc2ncnc3ccc(-c4ccc5c(c4)OCO5)cc23)c(C)o1 | -4.9 | 
13 | Cc1ccc(N2CCC(CNc3nc(-c4ccccc4C(C)C)ncc3C)CC2)cn1 | 0.371 | 
14 | Nc1nc(NCc2ccc(-c3cccnc3)cc2)c2ccccc2n1 | 7.84 | 
15 | Cc1cc(C)n2ncc(C(=O)Nc3ccccc3C)c2n1 | 0.279 | 
16 | COC(=O)c1ccc(N2CCN(S(=O)(=O)c3ccc4c(c3)CC(=O)N4)CC2)cc1 | 0.315 | 
17 | COc1ccccc1C1=Nn2c(nnc2-c2ccccc2C)SC1 |  | inactive
18 | O=C(Nc1ccc(-c2nc3ccccc3[nH]2)cc1)Nc1ccc2occc2c1 | -1.67 | 
19 | CC(=O)Nc1sc2c(c1-c1cnn(C(C)=O)c1)CCNC2 | 0.0416 | 
